Shown are actives, neighbours in structure and some others; about 32% of the full set was active somewhere.
PostGolgi yeast: growth inhibition of a yeast mutant, post-Golgi transport screen; post-Golgi transport phenotypic cell assay; inhibition, % at 10 µM; 98,000 compounds, 0.9% hits;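 note: yeast cells grown in 1536-well plates; yeast grown about 18 h at 30C before absorbance read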
CYP2C9 act: activators of human CYP2C9; 96,000 compounds, 1.4% hits; activation factor at 5 µM; recombinant CYP2C9, luciferin-H conversion, luminescence; active compounds read high; factor 1 = untreated enzyme, 0 = blocked;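 active = activation factor of 2 or more for CYP2C9 at a 5 µM dose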;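 note: 0 = sulfaphenazole-blocked wells and 1 = vehicle-only wells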
Target sequence (P11712 whole entry, looked up): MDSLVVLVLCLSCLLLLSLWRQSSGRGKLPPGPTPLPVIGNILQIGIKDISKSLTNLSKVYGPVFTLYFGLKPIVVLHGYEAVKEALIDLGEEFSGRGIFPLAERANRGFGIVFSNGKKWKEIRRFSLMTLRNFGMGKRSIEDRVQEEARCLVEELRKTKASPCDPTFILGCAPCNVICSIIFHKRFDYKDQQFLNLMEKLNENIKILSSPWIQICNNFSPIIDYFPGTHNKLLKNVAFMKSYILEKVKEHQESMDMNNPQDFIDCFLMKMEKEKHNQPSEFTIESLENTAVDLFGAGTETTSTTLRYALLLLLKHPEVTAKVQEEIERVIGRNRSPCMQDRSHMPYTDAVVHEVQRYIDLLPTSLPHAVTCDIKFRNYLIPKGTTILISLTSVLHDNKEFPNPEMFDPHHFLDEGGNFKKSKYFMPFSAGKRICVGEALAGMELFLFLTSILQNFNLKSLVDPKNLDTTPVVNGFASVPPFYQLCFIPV
CYP2C19 activ: cytochrome P450 2C19 (human) activation; activation factor at 5 µM; P33261; recombinant CYP2C19, luciferin-H EGE luminescence; active compounds read high; 0 = fully inhibited enzyme, 1 = untreated enzyme; 96,000 tested, under 10 active;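 active = activation factor of at least 2 at 5 µM in the primary screen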;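 note: 0 = wells with 2.5 mM tranylcypromine and 1 = vehicle-only wells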
CYP2C9 inh: human CYP2C9 inhibition; AID 777; 96,000 compounds, 20% hits; CYP2C9 Supersomes, luciferin-H conversion, luminescence; inhibition, % at 5 µM; P11712;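 active = blocking of liver enzyme CYP2C9 beyond about 50% at 5 µM, limit read from the data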
CYP2C19 inh: blocks human cytochrome P450 2C19; P33261; CYP2C19 Supersomes, luciferin-H EGE luminescence, 30 min; inhibition, % at 5 µM; 96,000 compounds, 21% hits; AID 778;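 active = CYP2C19 inhibition above a set limit at 5 µM in the primary screen, cut at about 50% in these data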;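 note: plate controls were negative control wells for no effect and 2.5 mM tranylcypromine positive control for full effect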
PostGolgi ctrl: inhibits growth of the yeast control strain; efflux-deficient yeast background strain, growth absorbance A615, 16 h; inhibition, % at 10 µM; 98,000 compounds, 5% hits
Starred values were filed as active, the others as inactive; nt = no result given. Cut-off read from the data, not from the text of the source, unless noted: active = inhibition above about 30%; inactive = the rest.

SMILES | PostGolgi yeast | CYP2C9 act | CYP2C19 activ | CYP2C9 inh | CYP2C19 inh | PostGolgi ctrl
CC1CCN(C(=O)Cn2c(=O)oc3ccccc32)CC1 | -3 | nt | nt | nt | nt | 0
Nc1ccc(Oc2ccc3nc(-c4ccccc4)c(-c4ccccc4)nc3c2)cc1 | 103* | 0.8 | 1.1 | 23 | -12 | 56*
CCOC(=O)NC1(C(F)(F)F)NC(=O)N(C2CCCCC2)C1=O (configuration not stated) | -4 | 0.8 | 0.8 | 16 | 16 | 5
CN(Cc1ccccc1)c1ncnc2ccc(Br)cc12 | 14 | 0.2 | 0 | 84* | 97* | 19
Nc1ccc(-c2ccc(N)cc2C(F)(F)F)c(C(F)(F)F)c1 | 1 | 0.4 | 0.2 | 60* | 79* | 25
CCOC(=O)C(CCCOc1cccc(OC)c1)C(=O)OCC | 12 | 0.2 | 0.1 | 82* | 90* | 21
COC(=O)CSc1nnc(-c2ccccc2O)n1-c1ccc(C)cc1 | -10 | 0.6 | 0.4 | 37 | 57* | 17
CN(CC(=O)Nc1ccc(C#N)cc1)Cc1ccc(Cl)cc1Cl | -10 | 0.1 | 0.1 | 90* | 94* | 41*
CCOC(=O)C(C)Sc1nc(C2CC2)cc(C(F)(F)F)c1C#N (configuration not stated) | 1 | 0.8 | 0.7 | 25 | 27 | 15
CC(=O)C(C)Oc1cc(C)cc2oc(=O)c(C)c(C)c12 (configuration not stated) | 5 | 0.4 | 0.7 | 57* | 28 | 4
CC(NC(=O)Cc1ccc(F)cc1)c1ccccc1 (configuration not stated) | 5 | 1 | 0.6 | 3 | 44 | 2
CCOc1ccc(-c2cnc(SCC(N)=O)nc2N)cc1 | -10 | 1 | 1.1 | -3 | -6 | 10
COc1ccccc1C(=O)NCCc1nc2ccccc2[nH]1 | -2 | 0.4 | 0.1 | 58* | 88* | -6
CN1C(=O)C(=O)N(CC(=O)N2CCc3ccccc32)C1=O | 5 | 0.9 | 0.9 | 10 | 10 | 8
CCN(CC)S(=O)(=O)c1cccc(NC(=O)Nc2cccc(C(F)(F)F)c2)c1 | 1 | 0.5 | 0.9 | 45 | 10 | 17
COc1ccc(Cl)cc1NC(=S)NCCc1c[nH]c2ccccc12 | 10 | 2.3* | 0.1 | -130 | 92* | 6
COc1ccc(S(=O)(=O)N2CCN(c3ccc4nnc(-c5ccc(F)cc5)n4n3)CC2)cc1 | -2 | 0 | 0.1 | 97* | 90* | 20
CCOC(=O)c1c(-c2cccs2)csc1NC(=O)CN(CC)CC | 15 | 0.2 | 0.6 | 75* | 38 | 9
Cn1c(=O)[nH]c(=O)c2c1nc(NC1CCCCC1)n2CC(=O)NC1CCCCC1 | -4 | 1 | 1 | -2 | -1 | 5
CCN(CC)c1ccc(C2C(C(=O)OC(C)C)C(=O)CC(C)(O)C2C(=O)OC(C)C)cc1 (configuration not stated) | 9 | 0.9 | 0.8 | 6 | 21 | -3
CCCCNC(=O)COC(=O)c1cc(C)nc2ccccc12 | 3 | 2.6* | 0.3 | -160 | 75* | 9
Cn1ccnc1SCC(=O)Nc1cccc2ccccc12 | 2 | 1.6 | 0 | -61 | 97* | 1
COC(=O)c1sc(N)c(C(=O)OC)c1CSc1nnc(-c2ccccc2Cl)n1C | 4 | 0 | 0 | 97* | 100* | 5
C=C(C)CC1Nc2ccccc2NC1CC(=C)C (configuration not stated) | 3 | 1.1 | 0.8 | -9 | 16 | 0
CCOC(=O)CSC1=C(C#N)C(c2ccc(C)o2)CC(=O)N1 (configuration not stated) | -2 | nt | nt | nt | nt | 4
SMILES | PostGolgi yeast | CYP2C9 act | CYP2C19 activ | CYP2C9 inh | CYP2C19 inh | PostGolgi ctrl
C=CCNC(=O)NS(=O)(=O)c1ccc(C)cc1 | -4 | 1 | 0.9 | 0 | 6 | 8
O=C(NCCc1c[nH]c2ccccc12)Nc1ccccc1 | 8 | 1.2 | 0.1 | -20 | 91* | -2
CCOC(=O)C(NC(=O)CC)(Nc1ccc(S(=O)(=O)Nc2onc(C)c2C)cc1)C(F)(F)F (configuration not stated) | 2 | 0.5 | 1.2 | 45 | -16 | 4
CCOC(=O)c1ccc(-c2c(C(=O)OCC)oc3cc(O)c(CC)cc3c2=O)o1 | -10 | 0 | 0.3 | 97* | 68* | 12
O=C(CNC(=O)c1ccco1)OCc1cccc(Cl)c1 | 14 | 0.9 | 0.6 | 7 | 43 | 13
Cc1ccc(-c2nc3ccccc3o2)cc1NC(=O)c1ccc2c(c1)OCO2 | 2 | 0.3 | 0.5 | 70* | 50 | 3
CCN(CC)C(=O)c1n[nH]c(=O)c2ccccc12 | 5 | 1.2 | 1.3 | -23 | -26 | 7
COc1ccc2c(c1)c(C(=O)CN1CCC(C(N)=O)CC1)c(C)n2C | 2 | 0.9 | 1 | 12 | -1 | 13
CC(=O)Nc1ccc(SCC(=O)c2cc(C)n(Cc3cccs3)c2C)cc1 | -5 | 0.4 | 0.9 | 63* | 14 | -3
CCOC(=O)C(C)(C)Sc1nc2c(cnn2-c2ccc(Cl)cc2)c(=O)[nH]1 | -10 | 0.2 | 0.5 | 76* | 46 | 24
CCc1cccc(Oc2nn[nH]n2)c1 | 2 | 1 | 1 | -5 | 0 | 3
CN(C)c1ccc(C(=O)c2ccccc2)cc1 | -1 | 1.1 | 0.1 | -9 | 88* | -5
CN1C(=O)/C(=C2\SC(N3CCCCCC3)=NC2=O)c2ccccc21 | 6 | 2.7* | 0.6 | -170 | 45 | 42*
COCCOC(=O)c1c(C)oc2ccc(OCc3cc(C(=O)OC)oc3C)cc12 | -2 | 0.4 | 0.6 | 56* | 43 | 5
COc1ccccc1NC(=O)CSc1nnc(COc2ccc(Cl)cc2)n1Cc1ccco1 | 7 | 0.8 | 0.8 | 23 | 21 | 26
O=C(Cn1cc2c(n1)CCCCC2)NCc1ccccn1 | -3 | 1.2 | 0.6 | -16 | 39 | -11
COc1cccc(NC(=O)COC(=O)c2c3c(nc4ccccc24)CCC(C)C3)c1 (configuration not stated) | 9 | 0.4 | 0.6 | 56* | 45 | 10
